# The list is not random: actives were taken first. Their share in the collection is about 2.8%.
# SENP8 block-1 – inhibitors of human SENP8 protease | AID 2540 | Q96LD8 | hit rate 1.2% among 330,000 | inhibition, % at 10 µM | purified SENP8, Z-RLRGG-aminoluciferin cleavage, luminescence; in the data active = inhibition above about 50%
# Target sequence (Q96LD8 whole entry, looked up): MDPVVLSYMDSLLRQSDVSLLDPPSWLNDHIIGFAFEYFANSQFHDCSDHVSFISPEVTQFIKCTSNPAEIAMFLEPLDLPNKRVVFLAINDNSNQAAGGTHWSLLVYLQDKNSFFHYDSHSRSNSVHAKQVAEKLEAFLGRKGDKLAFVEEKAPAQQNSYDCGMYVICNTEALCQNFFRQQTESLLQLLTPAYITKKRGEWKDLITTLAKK
# HSP90 inh – inhibitors of HSP90 luciferase refolding in rabbit reticulocyte lysate; inhibition, % at 5.6 µM; hit rate 0.91% among 290,000; luciferase refolding luminescence, 3 h; AID 1789;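 active = inhibition above the screen-wide mean plus 3 SD, computed separately per campaign, cut at about 16% in these data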;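 note: inhibitors lower the luminescence because luciferase stays unfolded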
# SENP6 block – blocks the human protease SENP6; Q9GZR1; Recombinant SENP6 catalytic domain, aminoluciferin luminescence; inhibition, % at 10 µM; hit rate 1.8% among 330,000;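 active = inhibition above about 50% at the single tested dose, limit read from the data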
# SENP7 block – inhibitors of human SENP7 protease | inhibition, % at 5 µM | Q9BQF6 | hit rate 1.5% among 330,000 | recombinant SENP7, Z-RLRGG-aminoluciferin luminescence, 40 min;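 active = inhibition above about 50% at the single test dose, limit read from the data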
# SENP8 block-2 – SENP8 (human) protease inhibition; inhibition, % at 20 µM; recombinant SENP8, Nedd8 substrate fluorescence; AID 602440; hit rate 0.64% among 360,000; in the data active = inhibition mostly above about 40%, no sharp cut-off; inactive = mostly below about 27%
# HSP90 confirm – confirmation of HSP90 inhibitors; inhibition, % at 5.9 µM; hit rate 64% among 2,300; shares compounds with HSP90 inh; rabbit reticulocyte lysate, luciferase refolding luminescence, 3 h; AID 1846; in the data active = inhibition above about 18%
# FLuc counter – counter-screen for HSP90 inhibitors: inhibitors of firefly luciferase; shares compounds with HSP90 inh; purified native firefly luciferase, luminescence; inhibition, % at 5.9 µM; hit rate 48% among 2,300;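 active = inhibition above the mean inhibition of all tested sample wells plus 3 SD, cut at about 10% in these data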
# Numbers stand for hits; . = inactive; / = not tested or not shown.
SMILES,SENP8 block-1,HSP90 inh,SENP6 block,SENP7 block,SENP8 block-2,HSP90 confirm,FLuc counter
COCCCN=C1NN=C(c2cc(C)n(Cc3ccccc3Cl)c2C)CS1,.,21,.,.,.,48,23
CC(=O)c1c(C)[nH]c(C(=O)OCCOc2ccccc2)c1C,.,34.0,.,.,.,54.9,57.0
O=C(CCCc1ccccc1)Nc1ccc2c(c1)OCCO2,.,26,.,.,.,32,29
O=C(/C=C/c1ccccc1)Nc1cc(NC(=O)/C=C/c2ccccc2)cc(C(=O)O)c1,.,32.2,.,.,.,41.0,9.6
CCCc1cc(=O)oc2cc(OCc3ccc(C(=O)O)o3)ccc12,.,23.0,.,.,.,17.6,.
O=C(Nc1ccc(C(=O)NCCCN2CCN(c3ccc(F)cc3)CC2)cc1)C1=CSCCO1,.,30,.,.,.,.,.
CCOC(=O)CNC(=O)c1sc(NC(=O)c2ccccc2)nc1C,.,.,.,.,.,/,/
O=C(NNc1ccc([N+](=O)[O-])cc1)Nc1ccccc1,.,.,.,.,.,/,/
O=C(c1ccc2nc(N3CCOCC3)sc2c1)N1CCCC1,.,.,.,.,.,/,/
COc1ccc2nc(/C=N/NC(=O)[C@@H]3CCCN3C(=O)OC(C)(C)C)ccc2c1,.,40.6,.,.,.,25.7,.
CC(=O)Oc1ccc2c(c1)c(C(C)=O)c(C)n2C,.,.,.,.,.,/,/
Cc1ccc(C2=NCN(c3ccc(C(=O)O)cc3)C(=S)N2)cc1,.,21.8,.,.,/,18.0,.
CCCOC(=O)Nc1ccc(N2CCCCC2)cc1,.,20.6,.,.,.,33.5,20.9
CS(=O)(=O)N1N=C(c2ccc(Br)cc2)CC1c1ccc2c(c1)OCO2 (stereo unspecified),.,.,.,.,.,/,/
CC1(OC(=O)C2CCCC2)C(=O)C=C2C=C3CCCN3C=C2C1=O (stereo unspecified),.,/,.,.,/,/,/
Cc1ccc(Cl)cc1Nc1nc(-c2sc(NC(=O)c3ccccc3)nc2C)cs1,.,57.3,50.9,.,/,46.4,.
CCCc1sc(N/N=C/c2ccccn2)nc1-c1ccc(F)cc1,.,64,.,.,.,.,.
CC(=O)Nc1cccc(NC(=O)Nc2ccc(F)cc2F)c1,.,.,.,.,.,/,/
O=C(O)c1ccc(N/N=C/c2ccc(-c3ccc(Cl)cc3Cl)o2)cc1,.,55.7,.,.,.,.,.
CCC1CCc2sc(C(=O)NNC(=S)NCC3CCCO3)cc2C1 (stereo unspecified),.,/,.,.,.,/,/
COc1ccccc1C(=O)NCCn1cc(SCC(=O)NCC2CCCO2)c2ccccc21 (stereo unspecified),.,.,.,.,.,/,/
CCN1CCN(c2ncnc3c2cnn3-c2ccc(Cl)cc2)CC1,.,/,.,.,.,/,/
N#Cc1cc2c(nc1SCC(=O)N1CCOCC1)CCCCC2,.,54,.,.,.,.,.
O=[N+]([O-])c1ccc(N2CCOCC2)cc1NC(c1ccccc1)c1ccccc1,.,.,.,.,.,/,/
COc1cc(NC(=O)c2ccco2)c(OC)cc1NC(=O)CCC(=O)Nc1cc(C)ccc1C,.,.,.,.,.,/,/
SMILES,SENP8 block-1,HSP90 inh,SENP6 block,SENP7 block,SENP8 block-2,HSP90 confirm,FLuc counter
COc1cccc(-c2nnc(NC(C)=O)o2)c1,.,/,.,.,.,/,/
CCN1CCN(Cc2ccc(NC(=O)Nc3ccccc3)cc2)CC1,.,20,.,.,.,29,.
COc1c(O)cc2c(c1O)C1OC(CO)C(O)C(O)C1OC2=O (stereo unspecified),.,/,.,.,.,/,/
CCCCCCC(=O)Nc1nc(C)c(-c2csc(Nc3ccccc3OC)n2)s1,.,.,.,.,.,/,/
C(=N\Nc1nncc2ccccc12)/c1ccccc1,.,.,.,.,.,/,/
Cc1nn(-c2ccccc2)c(N2CCCC2)c1/C=N/NC(=O)c1cccc(S(=O)(=O)Nc2ccc(Cl)cc2)c1,.,.,.,.,.,/,/
Cc1cc(NS(=O)(=O)c2ccc(Nc3nc(-c4sc(NC(=O)c5ccccc5)nc4C)cs3)cc2)no1,.,32.8,72.0,65.1,/,.,.
Cc1ccc(/C=C/c2nnc(-c3ccc(C)cc3)o2)cc1,.,32,.,.,.,.,.
O=C(Nc1cccnc1)c1cc(-c2cccc(Cl)c2)on1,.,.,.,.,.,/,/
CCCCCC(=O)Nc1nc(C)c(-c2csc(Nc3ccccc3OCC)n2)s1,.,.,.,.,.,/,/
CCn1nnc2cc(C(=O)NCCc3ccccc3F)ccc21,.,43,.,.,.,59,39
O=C(O)c1cccc(N/N=C/C2=C(Cl)c3cc(Cl)ccc3SC2)c1,/,18,/,/,.,27,30
